# Article PMC6212790, “How bacterial xenogeneic silencer rok distinguishes foreign from self DNA in its resident genome”
# Whole data set: some 33,000 sequences, median “e-score” near -0.038, cut for the highest 2% near 0.33. The entries come from a sample that favours the highest values as a whole.
# Target: T1, GST-Rok-C97-191 (Bacillus subtilis subsp. subtilis str. …, UniProt O34857 97-191)
# T1 sequence: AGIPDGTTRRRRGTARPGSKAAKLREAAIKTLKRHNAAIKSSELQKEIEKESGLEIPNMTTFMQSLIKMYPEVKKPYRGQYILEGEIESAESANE
# Test: protein binding microarray; Rok is a gene silencer of Bacillus subtilis; high values mean tight binding
# Conditions: protein: recombinant; tags: GST (pTH5325, pDEST15-Magic modified); dsDNA, one strand shown
# Outline: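 Every oligonucleotide joins a 25-mer constant primer to a 35-mer variable part drawn from a de Bruijn sequence of order 10, so each non-palindromic 8-mer appears at least 32 times and each palindromic 8-mer 16 times. The preference for every 8-mer is reported as a unitless, rank-based enrichment score (E-score). This score spans 0.5 for the most favored 8-mer to −0.5 for the most disfavored.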
row,Sequence,binding signal [E-score]
1,GCCATTGA,-0.0503
2,AGAATCTA,0.322
3,GTTAGCGA,0.0595
4,CTAGCTAA,0.127
5,CCTTTCTA,0.108
6,CGTTGTCA,0.0104
7,CAATATTA,0.204
8,CTAGGCAC,-0.149
9,ATGTACAT,0.377
10,GAGGGAAC,-0.0649
11,GAATTCTC,0.0595
12,CGATCGAA,0.239
13,GCCTTCGC,-0.0744
14,ATTGATAC,0.22
15,AAAATACC,0.357
16,ATTTCTTC,0.204
17,TAATGGTA,0.325
18,AATACTGT,0.083
19,AGATAGTC,0.0233
20,AAATATAA,0.269
21,ATAGTTCA,0.265
22,TAAATATA,0.378
23,TCTACTCA,0.188
24,AGTAGCAA,0.277
25,GGGTAATA,0.272

row,Sequence,binding signal [E-score]
1,CTACCTTA,0.264
2,AGTAGTGA,0.121
3,AATTTATA,0.373
4,CCAGTTTC,-0.105
5,CCGTTTAA,-0.0736
6,GAGGAACA,-0.114
7,CAATAGTC,0.0177
8,TAAGTCAA,-0.0154
9,TAGCTACA,0.353
10,AATGTAAT,0.398
11,GTATAAAA,0.32
12,TACTGAGA,0.0745
13,ATACTGTA,0.334
14,CCAAACGG,-0.0693
15,CTGCAGGC,-0.199
16,AAAGTAGT,0.328
17,AAAGTACA,0.366
18,CAAATCTA,0.354
19,ATAGTGTG,0.0365
20,ATTATACC,0.228
21,TACAACTA,0.338
22,AGTTAAAT,0.335
23,AAGTACTC,0.146
24,CGCTGCAA,-0.0879
25,AATAGAAC,0.151

row,Sequence,binding signal [E-score]
1,CCTGACCA,-0.111
2,ATGTACTC,0.178
3,ACCCGCTA,0.0179
4,CCTACATC,0.187
5,ATCTATCG,0.313
6,GTAGTTTA,0.423
7,ATAAATAG,0.252
8,TGCCAACA,0.0271
9,CACGAAGC,-0.104
10,AAGTAGTG,0.211
11,CATATAGC,0.127
12,GGGCATAC,-0.0596
13,AAATACTA,0.434
14,AGCCAATA,-0.0503
15,CAAACTAA,0.374
16,ACGGGAAA,0.132
17,AAGGCGAT,-0.0931
18,AACCTGCG,-0.0596
19,CAAGAACC,-0.0441
20,TACTAGCA,0.256
21,ATGAAAGC,-0.0998
22,TACAATAA,0.108
23,CTCCCATC,-0.161
24,TACATATA,0.349
25,ATATATGG,0.279

row,Sequence,binding signal [E-score]
1,CGAGCAAG,-0.0658
2,ATGTGCCA,-0.163
3,GGAGTTGA,-0.137
4,ATCTCTAC,0.118
5,AAACCTTC,0.0022
6,ACCAGTAT,0.196
7,ATATAGAT,0.399
8,AACACAAA,0.135
9,AAATCCCA,0.123
10,ACATTCCC,-0.0621
11,AAACTAGA,0.354
12,CTCTCTAC,0.064
13,ACGGTCCT,-0.132
14,GCCTACTA,0.229
15,ACTATTGC,0.313
16,GTACGCCA,-0.0805
17,AAAATTAC,0.327
18,GGCTAGTA,0.115
19,CTAAACGA,-0.0375
20,CTTCCTCA,-0.0806
21,ATAGTTTG,0.366
22,AGTAGTGC,0.12
23,CATAGCTC,0.00142
24,ACATCTTC,0.0581
25,CGTAGAAA,0.338

row,Sequence,binding signal [E-score]
1,ATATACAA,0.365
2,CAGGAATG,-0.083
3,ATACCTAG,0.253
4,CGCGCTAC,-0.0357
5,AGCGGACG,0.000189
6,GGCTAGAC,-0.152
7,AAAAACTT,-0.191
8,GACCATAA,0.0376
9,AATCTACC,0.447
10,GGACTTTA,-0.19
11,AATAACCG,0.184
12,CACTAGTA,0.253
13,AACTATCA,0.369
14,AAGAATCT,0.0962
15,AGTCCAAT,-0.0629
16,CACGTATA,0.228
17,GACAACAA,-0.114
18,GATAAAAA,0.234
19,AATGGTAG,0.441
20,ATACCTAT,0.323
21,AATACAGG,-0.0587
22,ATCTACGG,0.0258
23,GAAGATAA,0.224
24,CATGTACA,0.317
25,CGATAAGC,0.0146

row,Sequence,binding signal [E-score]
1,AATAGATA,0.32
2,AATTTGTA,0.346
3,ACATACTA,0.305
4,GTAATTAC,0.43
5,GCGTCCAA,-0.0249
6,AACATCTA,0.165
7,CATTCTAA,0.12
8,ATACAAAC,0.371
9,AAGTATAA,0.187
10,CCGCAAAA,-0.142
11,GGAAACTA,0.354
12,CCCACTAC,0.0131
13,TCACTACA,-0.0801
14,CGGCACTC,-0.0669
15,ATATTTAC,0.375
16,CTAGATAC,0.204
17,CGCAACCG,0.0123
18,CTAAAGTC,0.0658
19,AGTAGATG,0.29
20,ATATAATC,0.201
21,CCCTTCGC,-0.198
22,AACTATTA,0.444
23,GTTGGCTA,0.0528
24,TACTAGTA,0.433
25,CGAAAGAC,-0.0876

row,Sequence,binding signal [E-score]
1,GAGCTTAC,-0.189
2,AGAGCCAG,-0.194
3,ATGCTATA,0.35
4,CAGTTTCA,-0.125
5,AGATATCC,0.00982
6,GATAGACC,0.022
7,GCATATAC,0.18
8,AAGATTGC,-0.0164
9,CTTTTATC,0.0697
10,GACTAAAA,0.144
11,GTATTAGA,0.171
12,ATATATTA,0.447
13,AATAGTTA,0.32
14,AGATATAG,0.188
15,TGACAAAA,0.0786
16,GGCATACC,0.00482
17,ACTCAAGA,-0.0762
18,GAGAAATC,0.0248
19,AAGGGCAG,-0.195
20,ATATGGTA,0.331
21,ACCGCTCG,-0.0635
22,ATCAGTGC,-0.0896
